Source: PubChem BioAssay AID1159580 (chemical genetic matrix, 2015)
Where “and” joins values, the source holds several entries; their conditions need not be identical. Equal entries are not always repeated. Out of some 5,500 compounds screened, about 2,000 (36%) were called active. Roughly 18% stayed inconclusive and do not appear here. Rule as the data show it: active = normalized growth mostly below about 0.91 (no sharp cut-off); inconclusive = no clear call, values can overlap the other calls; inactive = mostly above about 0.92. The list shows a part of the results.

Experiment: chemical genetic growth profiling, strain panel (AID 1159580);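 also: tested at 20 µM; growth read once vehicle control cultures reached saturation at 30 °C; 1 = growth at the plate median or of vehicle wells; lower values mean less growth of the strain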
Conditions: S. cerevisiae deletion strains, growth OD

Compound: C/C=C(/C(=C/C)c1ccc(O)cc1)c1ccc(O)cc1
- normalized growth (locus YAL021C, strain ccr4, stronger effect = lower value): 1.02 (inactive)
- normalized growth (locus YAL026C, strain drs2, stronger effect = lower value): 0.9 (active)
- normalized growth (locus YAL030W, strain snc1, stronger effect = lower value): 0.978 (inactive)
- normalized growth (locus YBL061C, strain skt5, stronger effect = lower value): 0.974 (inactive)
- normalized growth (locus YBR009C, strain hhf1, stronger effect = lower value): 0.929 (inactive)
- normalized growth (locus YBR021W, strain FUR4, stronger effect = lower value): 0.907 (inactive)
- normalized growth (locus YBR023C, strain chs3, stronger effect = lower value): 0.968 (inactive)
- normalized growth (locus YBR171W, strain sec66, stronger effect = lower value): 0.94 (inactive)
- normalized growth (locus YBR229C, strain ROT2, stronger effect = lower value): 0.995 (inactive)
- normalized growth (locus YBR231C, strain swc5, stronger effect = lower value): 1 (inactive)
- normalized growth (locus YBR279W, strain paf1, stronger effect = lower value): 0.971 (inactive)
- normalized growth (locus YCL011C, strain gbp2, stronger effect = lower value): 0.968 (inactive)
- normalized growth (locus YCL016C, strain dcc1, stronger effect = lower value): 0.997 (inactive)
- normalized growth (locus YCL029C, strain bik1, stronger effect = lower value): 0.823 (active)
- normalized growth (locus YCL069W, strain vba3, stronger effect = lower value): 0.953 (inactive)
- normalized growth (locus YCR088W, strain abp1, stronger effect = lower value): 0.989 (inactive)
- normalized growth (locus YDL005C, strain med2, stronger effect = lower value): 0.992 (inactive)
- normalized growth (locus YDL035C, strain GPR1, stronger effect = lower value): 0.892 (inactive)
- normalized growth (locus YDL040C, strain nat1, stronger effect = lower value): 0.979 (inactive)
- normalized growth (locus YDL074C, strain BRE1, stronger effect = lower value): 0.492 (active)
- normalized growth (locus YDL101C, strain DUN1, stronger effect = lower value): 0.869 (active)
- normalized growth (locus YDL185W, strain tfp1, stronger effect = lower value): 0.844 (active)
- normalized growth (locus YDL192W, strain arf1, stronger effect = lower value): 0.567 (active)
- normalized growth (locus YDR001C, strain nth1, stronger effect = lower value): 0.962 (inactive)
- normalized growth (locus YDR069C, strain doa4, stronger effect = lower value): 0.974 (inactive)
- normalized growth (locus YDR101C, strain arx1, stronger effect = lower value): 0.846 (active)
- normalized growth (locus YDR137W, strain rgp1, stronger effect = lower value): 0.757 (active)
- normalized growth (locus YDR159W, strain sac3, stronger effect = lower value): 0.923 (inactive)
- normalized growth (locus YDR162C, strain NBP2, stronger effect = lower value): 0.561 (active)
- normalized growth (locus YDR195W, strain ref2): 0.989 (inactive)
- normalized growth (locus YDR297W, strain sur2, stronger effect = lower value): 0.952 (inactive)
- normalized growth (locus YDR318W, strain mcm21, stronger effect = lower value): 0.789 (active)
- normalized growth (locus YDR334W, strain swr1, stronger effect = lower value): 0.968 (inactive)
- normalized growth (locus YDR335W, strain msn5, stronger effect = lower value): 0.943 (inactive)
- normalized growth (locus YDR388W, stronger effect = lower value): 0.589 (active)
- normalized growth (locus YDR392W, strain spt3, stronger effect = lower value): 0.905 (inactive)
- normalized growth (locus YDR502C, strain sam2, stronger effect = lower value): 0.821 (active)
- normalized growth (locus YEL003W, strain gim4, stronger effect = lower value): 0.949 (inactive)
- normalized growth (locus YEL037C, strain rad23, stronger effect = lower value): 0.989 (inactive)
- normalized growth (locus YEL061C, strain CIN8 (second series), stronger effect = lower value): 0.973 (inactive)
- normalized growth (locus YEL061C, strain CIN8, stronger effect = lower value): 0.899 (active)
- normalized growth (locus YER015W, strain faa2, stronger effect = lower value): 0.953 (inactive)
- normalized growth (locus YER016W, strain bim1, stronger effect = lower value): 0.986 (inactive)
- normalized growth (locus YER110C, stronger effect = lower value): 0.982 (inactive)
- normalized growth (locus YER111C, strain swi4, stronger effect = lower value): 0.993 (inactive)
- normalized growth (locus YER155C, strain BEM2 (second series), stronger effect = lower value): 0.959 (inactive)
- normalized growth (locus YER155C, strain BEM2, stronger effect = lower value): 0.624 (active)
- normalized growth (locus YER167W, strain BCK2, stronger effect = lower value): 0.904 (inactive)
- normalized growth (locus YFR010W, strain ubp6, stronger effect = lower value): 0.982 (inactive)
- normalized growth (locus YGL078C, strain dbp3, stronger effect = lower value): 0.87 (active)
- normalized growth (locus YGL086W, strain mad1, stronger effect = lower value): 0.832 (active)
- normalized growth (locus YGL167C, strain pmr1, stronger effect = lower value): 0.978 (inactive)
- normalized growth (locus YGL173C, strain kem1, stronger effect = lower value): 0.927 (inactive)
- normalized growth (locus YGL227W, strain vid30, stronger effect = lower value): 0.985 (inactive)
- normalized growth (locus YGL240W, strain doc1, stronger effect = lower value): 0.945 (inactive)
- normalized growth (locus YGL248W, strain PDE1, stronger effect = lower value): 0.81 (active)
- normalized growth (locus YGL253W, strain hxk2, stronger effect = lower value): 0.971 (inactive)
- normalized growth (locus YGR135W, strain pre9, stronger effect = lower value): 0.836 (active)
- normalized growth (locus YGR229C, strain SMI1, stronger effect = lower value): 0.504 (active)
- normalized growth (locus YGR252W, strain gcn5, stronger effect = lower value): 0.682 (active)
- normalized growth (locus YHR013C, strain ard1, stronger effect = lower value): 1.15 (inactive)
- normalized growth (locus YHR027C, strain rpn1, stronger effect = lower value): 0.979 (inactive)
- normalized growth (locus YHR030C, strain SLT2, stronger effect = lower value): 0.691 (active) and 0.969 (inactive)
- normalized growth (locus YHR079C, strain IRE1 (second series), stronger effect = lower value): 0.802 (active)
- normalized growth (locus YHR079C, strain IRE1, stronger effect = lower value): 0.982 (inactive)
- normalized growth (locus YHR094C, strain hxt1, stronger effect = lower value): 0.968 (inactive)
- normalized growth (locus YHR129C, strain ARP1, stronger effect = lower value): 0.841 (active)
- normalized growth (locus YHR142W, strain chs7, stronger effect = lower value): 0.943 (inactive)
- normalized growth (locus YHR200W, strain rpn10, stronger effect = lower value): 0.845 (active)
- normalized growth (locus YIL066C, strain RNR3, stronger effect = lower value): 0.9 (inactive)
- normalized growth (locus YIL073C, strain SPO22, stronger effect = lower value): 0.976 (inactive)
- normalized growth (locus YIL125W, strain kgd1, stronger effect = lower value): 0.858 (active)
- normalized growth (locus YIR030C, strain dcg1, stronger effect = lower value): 0.958 (inactive)
- normalized growth (locus YJL092W, strain hpr5, stronger effect = lower value): 0.971 (inactive)
- normalized growth (locus YJL095W, strain BCK1 (second series), stronger effect = lower value): 0.944 (inactive)
- normalized growth (locus YJL095W, strain BCK1, stronger effect = lower value): 0.497 (active) and 0.978 (inactive)
- normalized growth (locus YJL115W, strain asf1, stronger effect = lower value): 0.984 (inactive)
- normalized growth (locus YJL129C, strain trk1, stronger effect = lower value): 0.9 (inactive)
- normalized growth (locus YJL134W, strain LCB3, stronger effect = lower value): 0.998 (inactive)
- normalized growth (locus YJL154C, strain vps35, stronger effect = lower value): 0.969 (inactive)
- normalized growth (locus YJL164C, strain tpk1, stronger effect = lower value): 0.972 (inactive)
- normalized growth (locus YJL166W, strain qcr8, stronger effect = lower value): 0.915 (inactive)
- normalized growth (locus YJL168C, strain set2, stronger effect = lower value): 0.979 (inactive)
- normalized growth (locus YJL187C, strain SWE1 (second series), stronger effect = lower value): 0.814 (active)
- normalized growth (locus YJR043C, strain POL32, stronger effect = lower value): 0.971 (inactive)
- normalized growth (locus YJR066W, strain TOR1, stronger effect = lower value): 0.931 (inactive)
